We go through 31 molecules from PubChem BioAssay (Tox21).

Experiment [1] in a line: qHTS assay to identify small molecule antagonists of the androgen receptor (AR) signaling pathway using the MDA cell line in the presence of 0.5 nM R1881 - cell viability counter screen (AID 1259242). Also: nearly all actives have a fitted effect of over 45% in size. Put shortly:
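Cytotoxicity toward MDA-kb2 cells is measured by CellTiter-Fluor live-cell protease fluorescence after 16 hr compound exposure at 37C in the presence of 0.5 nM R1881 stimulator.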

In experiment [2] the target is Estrogen receptor (Homo sapiens) (UniProt P03372). The experiment is described as follows: qHTS assay to identify small molecule antagonists of the estrogen receptor alpha (ER-alpha) signaling pathway using the BG1 cell line in the presence of 0.1 nM 17-beta-estradiol (AID 1259244). Also: nearly all actives have a fitted effect of over 50% in size. An outline of the steps: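 After 5 days in hormone-depleted medium (charcoal-stripped serum, no phenol red), VM7Luc4E2 cells were seeded, incubated 24 h, then co-treated with compound and 0.1 nM (final) estradiol for 22 h before luminescence detection.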

Experiment [3] in a line: qHTS assay to identify small molecule HDAC inhibitors (AID 1259364). Also: top concentration of the series differs between compounds; nearly all actives have a fitted effect of over 45% in size. Put shortly:
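Homogeneous cell-based luminescent assay of endogenous class I/II HDAC activity; HCT-116 cells, 2 h compound exposure, 30 min HDAC-Glo development at RT.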

Experiment [4] can be described thus: qHTS assay to identify small molecule HDAC inhibitors - cell viability counter screen (AID 1259365). Also: series mostly up to about 92 µM; nearly all actives have a fitted effect of over 50% in size. Put shortly:
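Counter screen in wild-type HCT-116 cells: compounds dissolved in DMSO are pin-transferred onto overnight-plated cells and left 2hr at 37C. ATP-based CellTiter-Glo luminescence then measures viable cells.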

A short description of experiment [5]: qHTS assay to identify small molecule agonists of the sonic hedgehog signaling (Shh) pathway (AID 1259368; calls by dose curve;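 also: NIH/3T3-derived 3T3Gli1-Luc cells carrying a stable Gli1-driven firefly luciferase reporter; series mostly up to about 92 µM; nearly all actives have a fitted effect of over 15% in size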). Put shortly:
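Steps: seed 3T3 Gli1-Luc cells, incubate 4 hr at 37 C, pin-transfer compounds in DMSO alongside a positive control, incubate 24 hr, add luciferase detection reagent, wait 30 min at room temperature, read luminescence.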

Experiment [6] can be described thus: qHTS assay to identify small molecule antagonists of the sonic hedgehog signaling (Shh) pathway (AID 1259369; calls by dose curve; also: nearly all actives have a fitted effect of over 45% in size; also: potency is read from the fitted curve at half-maximal effect). Put shortly:
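Inhibition of Shh signalling is measured as reduced Gli1-response-element firefly luciferase output in an NIH/3T3-derived stable reporter clone stimulated with conditioned medium for 24hr.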

Experiment [7] is described as follows: qHTS assay to identify small molecule agonists of the sonic hedgehog signaling (Shh) pathway - cell viability counter screen (AID 1259366). Also: nearly all actives have a fitted effect of over 50% in size. Put shortly:
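Cells are plated at 2,000 per well and left 4hr at 37C, 5% CO2 before compound addition. After 23hr of treatment, CellTiter-Fluor reagent is added for 1hr at 37C and fluorescence is measured.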

Experiment [8] in a line: qHTS assay to identify small molecule antagonists of the sonic hedgehog signaling (Shh) pathway - cell viability counter screen (AID 1259367). Also: nearly all actives have a fitted effect of over 55% in size. Put shortly: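 Using CellTiter-Fluor, viability of Gli1-Luc reporter 3T3 cells is read by fluorescence in the wells used for the Shh luciferase assay. Treatment lasts 23 hr with conditioned medium, then reagent 1 hr at 37C.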
The nature of experiment [9]: qHTS assay to identify small molecule phospholipidosis (PLD) inducers (AID 1259344; active = well fitted curve in the direction sought with a large enough effect; an effect the other way counts as inactive or inconclusive). An outline of the steps:
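Fluorescent phospholipid staining (LipidTOX Red) measured by automated microscopy in fixed HepG2 cells after 24 h treatment; nuclei counterstained with Hoechst 33342; amiodarone as reference inducer.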

SMILES strings stand for the structures. Values without a mark were called inactive. Records with an inconclusive call do not appear. Activity calls are given as the source filed them. Unless noted, calls follow the shape of the dose curve; as a rule, active = well fitted curve in the direction sought with a large enough effect in the repeat runs; inconclusive = weak or mixed curves; inactive = no such curve, though single readings can be large; an effect the other way counts as inactive or inconclusive.
% is scaled to controls: 0 for no effect and ±100 for the full control effect.

Chain of Estrogen receptor (Homo sapiens) (P03372 whole entry, looked up): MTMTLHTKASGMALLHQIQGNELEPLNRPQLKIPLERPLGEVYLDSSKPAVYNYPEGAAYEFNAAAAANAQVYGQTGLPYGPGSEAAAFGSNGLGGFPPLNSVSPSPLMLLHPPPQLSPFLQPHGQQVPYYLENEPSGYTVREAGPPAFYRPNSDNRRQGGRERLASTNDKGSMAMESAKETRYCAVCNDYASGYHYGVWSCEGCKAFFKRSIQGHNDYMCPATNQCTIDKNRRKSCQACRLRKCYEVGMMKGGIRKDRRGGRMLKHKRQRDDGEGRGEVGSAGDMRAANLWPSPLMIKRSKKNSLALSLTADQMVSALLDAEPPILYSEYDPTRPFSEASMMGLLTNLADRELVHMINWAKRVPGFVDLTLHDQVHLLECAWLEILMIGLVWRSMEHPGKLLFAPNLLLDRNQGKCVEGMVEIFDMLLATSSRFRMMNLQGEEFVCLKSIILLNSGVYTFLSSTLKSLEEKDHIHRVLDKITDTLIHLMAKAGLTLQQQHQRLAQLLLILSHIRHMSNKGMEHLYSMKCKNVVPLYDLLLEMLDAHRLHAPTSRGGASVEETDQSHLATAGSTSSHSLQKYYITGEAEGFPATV

Regarding `Cc1ncc([C@@H](CCCCCCc2ccc3c(n2)NCCC3)CC(=O)O)cn1`, the outcome in experiment [1], in [2], in [4] and in [5] was inactive. The Potency entry in [3] and in [6] was “inactive” each time.
As for `CCOC(=O)CCC(=O)OCC`, the outcome in experiment [1], in [2], in experiment [4] and in experiment [5] was inactive. The Potency entry in experiment [3], in experiment [7], in experiment [8] and in [6] was “inactive” in each case.
For `CC(C)(N)C#N`, the outcome in experiment [1], in experiment [2], in experiment [4] and in experiment [5] was inactive. Besides, the Potency result in experiment [3], in [7], in experiment [8] and in experiment [6] was “inactive” throughout.
Take `CCCCCCCCCCCCCCC(=O)O`: the outcome in experiment [1], in experiment [2], in experiment [4] and in experiment [5] was inactive. For the same molecule, the Potency result in experiment [3], in experiment [7], in experiment [8] and in [6] was “inactive” throughout.
With `C=CCCC(=O)O`, the result in experiment [1], in experiment [2] and in experiment [5] was inactive. Moreover, the Potency entry in experiment [7] and in experiment [6] was “inactive” throughout.
For `CCCC(C)C(=O)OCC` (configuration not stated), the outcome in experiment [1], in experiment [2], in experiment [4] and in experiment [5] was inactive. Further, the Potency result in experiment [7] and in experiment [6] was “inactive” in each case.
On to `Cc1ccc(C(=O)c2ccccc2)cc1`, for which the outcome in [1], in experiment [2], in [4] and in experiment [5] was inactive. For the same molecule, the Potency entry in [7] and in experiment [6] was “inactive” each time.
As to `FB(F)F`, the outcome in experiment [1], in experiment [2] and in experiment [5] was inactive. For the same molecule, the Potency entry in [3], in [7], in experiment [8] and in experiment [6] was “inactive” in each case.
`CC(=O)c1ccccc1[N+](=O)[O-]`: the outcome in experiment [1], in experiment [2], in experiment [4] and in experiment [5] was inactive. Further, the Potency result in [7] and in [8] was “inactive” throughout.
For the molecule `CCNS(=O)(=O)c1ccc(C)cc1`, the outcome in experiment [1], in experiment [2] and in experiment [5] was inactive. In addition, the Potency entry in [3], in experiment [7], in experiment [8] and in [6] was “inactive” throughout.
In the case of `O=C(O)c1cc(C(=O)O)cc(C(=O)O)c1`, the result in experiment [1], in experiment [2] and in [5] was inactive. The Potency entry in experiment [3] and in experiment [7] was “inactive” in each case.
As to `CCOC(=O)C1=NOC(c2ccccc2)(c2ccccc2)C1`, the result in [1], in [2], in experiment [4] and in experiment [5] was inactive. Further, the Potency result in [3] and in experiment [7] was “inactive” in each case.
In the case of `CC(C)(C)C(=O)c1ccccc1`, the result in experiment [1], in experiment [2] and in experiment [5] was inactive. Further, the Potency entry in experiment [3], in experiment [7], in experiment [8] and in experiment [6] was “inactive” in each case.
On to `O=C(O)CC(C(=O)O)S(=O)(=O)O` (configuration not stated), for which the outcome in [1], in experiment [2], in experiment [4] and in experiment [5] was inactive. Also, the Potency entry in [7] and in experiment [8] was “inactive” in each case. In addition, the Potency in experiment [6] is 30.6 µM (active).
In the case of `CC(C)C[C@@H](N)C(=O)O`, the figures for the viability change, negative = cytotoxic in [1], in [7] and in experiment [8] were -2.1% [at 19 µM], -2.88% [at 19 µM] and 1.81% [at 19 µM], respectively. Besides, in experiment [9], the call was inactive. In addition, the activity change, negative = inhibition in experiment [3] is 7.66% [at 19 µM]; in [6] it was 18.9% [at 19 µM]. For the same molecule, in experiment [4], the activity change, negative = cytotoxicity was -1.99% [at 19 µM]. For the same molecule, the activity change in [5] is -0.808% [at 18.9 µM].
As to `CC(C)(CCC(=O)O)C(=O)O`, the result in experiment [1], in [2], in experiment [4] and in [5] was inactive. The Potency entry in experiment [3], in [7], in experiment [8] and in [6] was “inactive” in each case.
As to `C=CC(=O)OCCCl`, the outcome in experiment [1], in experiment [2], in experiment [4] and in [5] was inactive. Further, the Potency entry in experiment [3], in experiment [7], in [8] and in experiment [6] was “inactive” throughout.
Consider `CCCc1nn(C)c2c(=O)[nH]c(-c3cc(S(=O)(=O)N4CCN(C)CC4)ccc3OCC)nc12`, for which the outcome in [1], in experiment [9], in [4] and in experiment [5] was inactive. The Potency entry in experiment [3], in [7] and in experiment [8] was “inactive” throughout.
With `O=[N+]([O-])c1ccc(/C=N\O)o1`, the result in [1], in [9], in [4] and in [5] was inactive. Besides, the Potency result in experiment [3], in experiment [7] and in experiment [8] was “inactive” throughout.
`CC1OC1C1CCC2(C)OC2C1` (configuration not stated): the outcome in experiment [1], in experiment [2] and in [5] was inactive. For the same molecule, the Potency result in [3] and in experiment [7] was “inactive” in each case.
Consider `CN(C)CCN(C)CCN(C)C`, for which the result in experiment [1], in experiment [2] and in [5] was inactive. Moreover, the Potency entry in experiment [3], in experiment [7], in experiment [8] and in experiment [6] was “inactive” each time.
Take `CCN1C=CN(C)C1C` (configuration not stated): the outcome in experiment [1], in experiment [2] and in [5] was inactive. The Potency entry in [3], in experiment [7] and in experiment [6] was “inactive” in each case.
With `CCOC(=O)c1ccccc1`, the result in experiment [1], in experiment [2], in experiment [4] and in experiment [5] was inactive. Further, the Potency result in experiment [3], in experiment [7] and in experiment [6] was “inactive” in each case.
For `CC(=O)c1ccc2ccccc2c1`, the outcome in experiment [1], in experiment [2] and in experiment [5] was inactive. Also, the Potency result in experiment [3], in experiment [7] and in experiment [6] was “inactive” each time.
`CO[Si](C)(OC)c1ccccc1`: the result in experiment [1], in experiment [2], in experiment [4] and in [5] was inactive. In addition, the Potency entry in [3], in [7] and in experiment [6] was “inactive” in each case.
Consider `CC/C=C\CCOC(C)OCC` (configuration not stated), for which the result in experiment [1], in experiment [2] and in experiment [5] was inactive. Further, the Potency result in experiment [7], in [8] and in [6] was “inactive” throughout.
For the molecule `CCCCc1ccc2c(n1)[C@@H](c1ccc(OC)cc1C[C@H](C)C(=O)O)[C@H](C(=O)O)[C@H]2c1ccc2c(c1)OCO2`, the outcome in experiment [1], in [2], in experiment [4] and in experiment [5] was inactive. In addition, the Potency result in [7] and in experiment [6] was “inactive” each time.
Take `CCCC(=O)O[C@]1(C(=O)CC)CC[C@H]2[C@@H]3CCC4=CC(=O)CC[C@]4(C)[C@H]3[C@@H](O)C[C@@]21C`: the outcome in [1], in [2] and in experiment [5] was inactive. The Potency result in experiment [7] and in experiment [8] was “inactive” in each case.
Turning to `CC(CC=O)CC(C)(C)C` (configuration not stated), the result in experiment [1], in experiment [2], in [4] and in experiment [5] was inactive. Besides, the Potency result in [3], in experiment [7], in experiment [8] and in experiment [6] was “inactive” in each case.
For `CC(C)(C)OC(=O)c1cccc(N)c1`, the outcome in experiment [1], in experiment [2], in [4] and in experiment [5] was inactive. Moreover, the Potency result in [7], in experiment [8] and in experiment [6] was “inactive” in each case.
In the case of `CN1C(C)(C)CC(O)CC1(C)C`, the result in [1], in [2] and in [5] was inactive. Also, the Potency entry in [3], in [7], in experiment [8] and in [6] was “inactive” each time.
